Results from PubChem BioAssay AID1825 (The Scripps Research Institute Molecular Screening Center, 2009).
About 2,300 (0.79%) of roughly 290,000 compounds were called active. The sample holds actives, similar compounds and a random draw of the others, so the mix is not that of the screen. Unmarked numbers belong to inactive results. Cut-off read from the data, not from the text of the source: active = inhibition above about 22%; inactive = the rest.

Assay: IEC-6 cell viability reduction – luminescence, cytotoxicity control for KLF5 inhibitor project, primary screen (AID 1825);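 note: 0% = plate median of test compound wells and 100% = cytotoxic reference compound wells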
Conditions: IEC-6 cytotoxicity, at 5 µM, hits give high values

Structure (SMILES)	inhibition
Cc1ccc(NS(=O)(=O)c2ccc(C)c(NC(=O)COc3ccc4ccccc4c3)c2)c(C)c1	-2%
C=Cc1ccc(C(=O)N2CCCC(CCC(=O)N3CCN(c4ccccn4)CC3)C2)cc1 (configuration not stated)	-8.1%
Cc1cc(N/N=C\c2ccc(Br)cc2)nc(-n2nc(C)cc2C)n1	-0.5%
CCOC(=O)/C=C/C(=O)OCC(=O)NC(c1ccccc1)c1ccccc1	50.9% (active)
COc1cc(OC)cc(C(=O)N[C@H](C(=O)Nc2nc3ccccc3[nH]2)C(C)C)c1	18.7%
COC(=O)c1ccc(NC(=O)CSc2nncn2-c2cccnc2)cc1	0.4%
CN(CC(=O)O)S(=O)(=O)c1ccc2oc3ccccc3c2c1	-1.3%
Cc1ccc(N2CC(C(=O)NCCS(=O)(=O)N3CCN(c4ccccc4)CC3)CC2=O)cc1 (configuration not stated)	-4.2%
Cc1cc(C(=O)NC2CCCc3c2cnn3-c2cccc(C)c2C)c(C)o1 (configuration not stated)	4.8%
Cc1ccc(-c2cc(=O)c3ccc(Cl)cc3[nH]2)cc1	0.6%
O=C(Nn1cnnc1)c1cc(Cl)ccc1Cl	1.3%
COc1ccc(Oc2cn[nH]c2-c2ccc(OC)cc2O)cc1	0%
S=C(Nc1ccc(Br)cc1)NC1CCN(Cc2ccccc2)CC1	11.3%
CCOc1ccccc1NC(=S)NC(=O)CCc1ccccc1	-2.9%
CCCc1nc(NCc2ccc3c(c2)OCO3)c2nnn(Cc3ccccc3Cl)c2n1	0.3%
CCOc1ccccc1CNS(=O)(=O)c1cc(-c2cc(C)no2)ccc1C	2.7%
Cc1cc(-c2ccc(C)c(S(=O)(=O)NCCCN(Cc3ccccc3)C(C)C)c2)on1	6.1%
Cc1ccc(OCCOc2cccc(/C=N/NC(N)=O)c2)cc1	3.9%
C=CCOC(=O)C1=C(C)NC(SCC(=O)OCC)=C(C#N)C1c1ccc(C)cc1 (configuration not stated)	0.1%
Cc1ccc(NC(=O)C(C)c2cccc(C(=O)c3ccccc3)c2)cc1 (configuration not stated)	3.2%
N#CCc1ccc(NC(=O)c2ccccc2C(=O)Nc2ccc(CC#N)cc2)cc1	-5.3%
CC(NC(=O)COc1cccnc1[N+](=O)[O-])c1ccc(Cl)cc1Cl (configuration not stated)	-1.6%

Structure (SMILES)	inhibition
C[N+](C)(C)CCNC(=O)c1cc[n+](Cc2ccccc2)c(/C=N/O)c1	-6.3%
CCCCNc1nc2c(c(=O)n(C)c(=O)n2C)n1Cc1cccc(OC)c1	25.1% (active)
O=c1[nH]cnc(O)c1C(c1ccc(F)cc1)c1c(O)nc[nH]c1=O	-4.2%
Cc1cccc(/C=N/NC(=O)CNc2cccc3ccccc23)n1	37.6% (active)
COc1cc(OC)nc(S(C)(=O)=O)n1	6.6%
CC(=O)NC(Cc1c[nH]c2ccccc12)C(=O)NCCc1ccccc1 (configuration not stated)	-0.3%
COc1cc(OC)c(OC)cc1/C=N/Nc1ncnc2c1[nH]c1ccc(C)cc12	-4.4%
CCCc1c(C(=O)N/N=C(\C)CCc2ccc(OC)cc2)nnn1-c1nonc1N	1.1%
CCOc1cc(C(=O)N2CCc3cc(OC)c(OC)cc3C2)ccc1OC(F)F	90% (active)
CCN(CC(=O)NCCCN1CCOCC1)S(=O)(=O)c1cc(Cl)ccc1Cl	0.6%
CCC(C)(C)NC(=O)/C=C/c1cc(OC)c(OC)c(S(=O)(=O)N2CCc3ccccc32)c1	-0.4%
C/C(=N\NC(=O)c1ccoc1C)c1ccccc1O	98.7% (active)
COC(=O)CSc1nnc(NC(=O)CCc2ccccc2)s1	8.2%
CCCC(=O)Nc1nc2ccc(NC(=O)c3cccnc3)cc2s1	30.2% (active)
COc1ccccc1N1CCN(C(=O)c2cc(=O)c3cc(C)cc(C)c3o2)CC1	93.6% (active)
CC(=O)NC1=NN(C(C)=O)C(C)(CCS(=O)(=O)c2ccc(Cl)c(Cl)c2)S1 (configuration not stated)	-1%
CNC[C@H](CC1CCCCC1)NC[C@H](NCCC1CCCC1)[C@H](C)O	36.1% (active)
COc1ccc(C)cc1Nc1nc(C)nc2c1oc1ccccc12	34.1% (active)
CCSc1nnc(NC(=O)c2ccc(C)cc2)s1	2.1%
CN(C)CCNC(=O)c1[nH]nc2c1CCc1ccccc1-2	-3.9%
Cc1cnc(NC(=O)c2ccc(Cl)nc2)s1	-6.8%
CC1(C)CC(N2CCN(C(c3ccccc3)c3ccccc3)CC2)=CC(=[N+]2CCCCC2)C1	30.6% (active)

Structure (SMILES)	inhibition
COc1ccc(Nc2cc(Cl)ccc2C(=O)O)cn1	-1.3%
Cc1cccc2sc(N(CCCN(C)C)C(=O)CCS(=O)(=O)c3ccccc3)nc12	11.3%
Cn1c(=O)[nH]c(=O)c2c1nc(N1CCN(C(c3ccccc3)c3ccccc3)CC1)n2CCO	-7.4%
COc1ccc(C2CC(=O)Nc3cc(C)c(C)cc32)c(OC)c1OC (configuration not stated)	1.9%
CC1CCCCN1S(=O)(=O)c1ccc(C(=O)Nc2nnc(-c3cccs3)o2)cc1 (configuration not stated)	29.2% (active)
O=C(CNC(=O)c1ccc(Br)o1)Nc1ccccc1	-1.9%
CCN(CC)CCN1C(=O)C(=O)/C(=C(/O)c2cnn(-c3ccccc3)c2C)C1c1cccs1 (configuration not stated)	3.3%
COc1cccc2sc(N(CCCN(C)C)C(=O)CCS(=O)(=O)c3ccccc3)nc12	50% (active)
Cc1ccc(Cl)cc1NC(=O)C1CCCN(c2cnccn2)C1 (configuration not stated)	-2.8%
Cc1ccc(-c2cc(C(=O)NCC3CCCO3)c3ccccc3n2)o1 (configuration not stated)	-6%
CCOC(=O)C1CCN(C(=O)/C=C/c2cc(OC)c(OC)c(OC)c2)CC1	-2.6%
Cc1cc(C(=O)OCC(=O)NCc2ccco2)c(C)n1-c1ccccc1	33.2% (active)
Cn1nccc1C(=O)NC1CCCc2c1cnn2-c1ccc(F)cc1F (configuration not stated)	31% (active)
COc1ccc(Oc2c(Cl)cnn(-c3ccccc3)c2=O)cc1	1.3%
Cc1cccnc1NC(=O)c1cccc(S(=O)(=O)N2CCN(c3ccc(F)cc3)CC2)c1	2.3%
O=C(Nc1cccc(NC(=O)c2ccccc2[N+](=O)[O-])c1)c1ccccc1Cl	8%
COC(=O)c1c(NC(C)=O)sc(C(=O)Nc2ccccc2OC)c1C	-1.2%
CC(=O)NC1=NN(C(C)=O)C(C)(c2ccc(Cl)s2)S1 (configuration not stated)	23.7% (active)
CSc1ncc(Cl)c(C(=O)Nc2cc(C)ccc2C)n1	4.1%
Cc1ccc(C(=O)CCC(=O)N(C)CC(=O)Nc2c(Cl)cccc2Cl)cc1	1.7%
O=C(CN1C(=O)C2C3C=CC(C3)C2C1=O)NCCc1ccccc1Cl (configuration not stated)	-1.9%
CCn1cc(/C=C(\NC(=O)c2cc(OC)c(OC)c(OC)c2)C(=O)N2CCN(C)CC2)c2ccccc21	6.9%

Structure (SMILES)	inhibition
Nc1c(C(=O)NCc2ccccc2)nnn1Cc1cccc(Cl)c1	24.6% (active)
O=C(C1CCCO1)N1CCC(c2nc3ccccc3[nH]2)CC1 (configuration not stated)	-5.3%
Cc1ccccc1NC(=O)c1ccccc1NS(=O)(=O)c1cccc2cccnc12	-2.7%
CN1CCC(CN)(N2CCN(c3ccccc3)CC2)CC1	-4.9%
Cc1ccc(S(=O)(=O)CC(=O)Nc2nnc(C)s2)cc1	-1.2%
COc1cccc2cc(-c3cc(=O)oc4cc(C)c(O)cc34)oc12	-3.7%
Cn1cc(CNC(=O)c2ccc(OC3CCN(Cc4ccccn4)CC3)cc2)cn1	5.4%
Cn1nccc1C(=O)NC1CCCc2c1cnn2-c1ccccc1F (configuration not stated)	25.7% (active)
O=C(COC(=O)c1ccc(F)cc1)Nc1nc2ccc([N+](=O)[O-])cc2s1	-0.2%
Cc1ccccc1N1CC(C(=O)Nc2nnc(SCCC3OCCO3)s2)CC1=O (configuration not stated)	-3.4%
O=C(CCN1C(=O)C2C3C=CC(C3)C2C1=O)Nc1ccccc1F (configuration not stated)	-2.4%
Cc1nc(Cl)c2oc3ccccc3c2n1	-5.3%
COc1cc(N=Cc2c(O)c3ccccc3oc2=O)c(OC)cc1Cl	2.7%
COC(=O)C(C)Sc1nc2c(c(=O)n(C)c(=O)n2C)n1Cc1cccc(C)c1 (configuration not stated)	-2.6%
COc1ccc(C(=O)NC2CCCc3c2cnn3-c2cccc(C)c2C)c(OC)n1 (configuration not stated)	8.5%
COc1ccc(C)cc1-n1nnnc1SCc1nc2ccccc2c(=O)[nH]1	3.2%
COc1ccc2oc(=O)cc(-c3cc4ccccc4o3)c2c1	2.8%
COc1ccc(C23NCCN2C(=O)c2ccccc23)cc1 (configuration not stated)	1.3%
Cc1cc(Nc2ccc(Cl)cc2)nc(N2CCOCC2)n1	11.5%
COc1cccc(NC(=O)CN(C)C(=O)c2ccccc2CCc2ccccc2)c1	-3.1%
CCc1nn(CCCC(=O)Nc2ccc(C)cc2C)c(=O)c2cc3occc3n12	-4.9%
CCC1=Nc2cc(C(=O)NCCN3CCCC3)ccc2Sc2ccc(C)cc21	2.7%

Structure (SMILES)	inhibition
CC(C)c1nc2ccc(C(=O)O)cc2[nH]1	-6%
CN(C)c1nc(=Nc2cccc(Cl)c2)ss1	56.2% (active)
CC1(C)C(C=C(Cl)Cl)C1C(=O)N(Cc1ccc(Cl)cc1)C1CCS(=O)(=O)C1 (configuration not stated)	-12.5%
CCOc1ccccc1NC(=O)Cn1nnc(C(=O)NCc2cccs2)c1N	84.2% (active)
Cc1cccc(N2C(=O)N3[C@H](c4ccc(F)cc4)[C@@H]4C(=O)N(C5CCCCC5)C(=O)[C@@H]4[C@]3(Cc3ccccc3)C2=O)c1	-6%
CC(C)(C)NS(=O)(=O)c1ccc(NC(=O)C2CCCO2)cc1 (configuration not stated)	-5%
O=C(Nc1nc2ccc([N+](=O)[O-])cc2s1)c1ccc(S(=O)(=O)N2CCCc3ccccc32)cc1	2.9%
CCc1cccc(NC(=O)C2CCCN(S(=O)(=O)c3ccc4[nH]c(=O)ccc4c3)C2)c1 (configuration not stated)	-2.8%
COc1ccccc1N1CCN(C(=O)c2ccc(Cl)c(S(=O)(=O)N3CCCC3)c2)CC1	-2.9%
COc1cccc(C(O)c2nc3ccccc3n2C)c1 (configuration not stated)	-1%
COc1ccc(C(=O)NN(C)c2nc(-c3ccccc3)cc(C)c2S(C)(=O)=O)cc1	1%
COc1ccc(/C=C/c2noc(-c3ccccc3OC(C)=O)n2)cc1	-0.4%
COc1ccc(-n2nnnc2-c2nc3ccccc3s2)cc1	-9%
O=S(=O)(c1ccc(Br)cc1)N1CCC(c2nc3ccccc3[nH]2)CC1	43.7% (active)
Cc1cccc(N2C(=O)c3cccnc3C2=O)c1	3.1%
CC(=O)NCCNC(=O)c1cc(-c2cccc3ccccc23)nc2ccccc12	4.3%
O=C(COC(=O)c1cccs1)Nc1ccccc1Cl	-3.8%
Cc1ccc(OCC(=O)Nc2ccc(N3CCN(C(=O)c4ccco4)CC3)cc2)c(C)c1	-14.8%
O=C(c1ccc(OC2CCN(Cc3ccccn3)CC2)cc1)N1CCCCCC1	-0.7%
